Reference: PubChem BioAssay AID743025 (Vanderbilt Specialized Chemistry Center, 2013)
Unmarked numbers belong to inactive results.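 The calls were made as follows: active = IC50 below 10 µM at human M5 in a calcium flux test, acting as a negative modulator; inactive = the rest.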

Target: Muscarinic acetylcholine receptor M5 (Homo sapiens) (UniProt P08912)
Assay: inhibition of ACh-evoked M5 calcium signal – cell-based, single concentration, human M5 (AID 743025)
Details: CHO-K1 hM5, ACh EC80 calcium flux, Fluo-4; at 10 µM; stronger effect = lower value

Chain of Muscarinic acetylcholine receptor M5 (Homo sapiens) (P08912 whole entry, looked up): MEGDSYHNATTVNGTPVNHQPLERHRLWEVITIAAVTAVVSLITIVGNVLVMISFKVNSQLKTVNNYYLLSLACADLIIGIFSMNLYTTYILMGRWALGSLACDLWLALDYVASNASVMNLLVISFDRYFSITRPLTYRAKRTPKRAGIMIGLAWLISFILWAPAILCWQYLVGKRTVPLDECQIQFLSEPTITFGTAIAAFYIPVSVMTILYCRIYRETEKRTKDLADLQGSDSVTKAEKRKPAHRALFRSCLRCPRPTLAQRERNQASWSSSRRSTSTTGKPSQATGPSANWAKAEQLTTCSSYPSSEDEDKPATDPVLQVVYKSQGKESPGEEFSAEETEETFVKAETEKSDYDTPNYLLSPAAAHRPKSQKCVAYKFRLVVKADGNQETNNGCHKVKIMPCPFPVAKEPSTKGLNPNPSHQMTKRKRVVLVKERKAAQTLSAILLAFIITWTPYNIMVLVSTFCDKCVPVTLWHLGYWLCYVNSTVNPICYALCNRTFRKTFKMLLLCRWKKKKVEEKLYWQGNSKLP

Row | Compound | activity remaining [%]
1 | O=C1c2ccccc2C2(c3ccc(Cl)cc3)NCCN12 (configuration not stated) | 78.7
2 | O=C1c2ncccc2C2(c3ccccc3)NCCN12 (configuration not stated) | 67.2
